Experimental data: the supplement of paper PMC11732987, “Enantioselective OTUD7B fragment discovery through chemoproteomics screening and high-throughput optimisation” (Communications Chemistry, 2025)

Legend:
Assay in all cases: log2 ratio of Biotin-Ahx-Ub-VS probe labelling (fragment/DMSO); higher = less target engagement (more negative = stronger competition), active = hit call of the paper (q ≤ 0.05, log2 ratio ≤ -1)
Details in all cases: compound concentration: 200 uM; treatment time: 3 h
USP19 = target: T1, USP19 (UniProt O94966)
T1 sequence (whole entry): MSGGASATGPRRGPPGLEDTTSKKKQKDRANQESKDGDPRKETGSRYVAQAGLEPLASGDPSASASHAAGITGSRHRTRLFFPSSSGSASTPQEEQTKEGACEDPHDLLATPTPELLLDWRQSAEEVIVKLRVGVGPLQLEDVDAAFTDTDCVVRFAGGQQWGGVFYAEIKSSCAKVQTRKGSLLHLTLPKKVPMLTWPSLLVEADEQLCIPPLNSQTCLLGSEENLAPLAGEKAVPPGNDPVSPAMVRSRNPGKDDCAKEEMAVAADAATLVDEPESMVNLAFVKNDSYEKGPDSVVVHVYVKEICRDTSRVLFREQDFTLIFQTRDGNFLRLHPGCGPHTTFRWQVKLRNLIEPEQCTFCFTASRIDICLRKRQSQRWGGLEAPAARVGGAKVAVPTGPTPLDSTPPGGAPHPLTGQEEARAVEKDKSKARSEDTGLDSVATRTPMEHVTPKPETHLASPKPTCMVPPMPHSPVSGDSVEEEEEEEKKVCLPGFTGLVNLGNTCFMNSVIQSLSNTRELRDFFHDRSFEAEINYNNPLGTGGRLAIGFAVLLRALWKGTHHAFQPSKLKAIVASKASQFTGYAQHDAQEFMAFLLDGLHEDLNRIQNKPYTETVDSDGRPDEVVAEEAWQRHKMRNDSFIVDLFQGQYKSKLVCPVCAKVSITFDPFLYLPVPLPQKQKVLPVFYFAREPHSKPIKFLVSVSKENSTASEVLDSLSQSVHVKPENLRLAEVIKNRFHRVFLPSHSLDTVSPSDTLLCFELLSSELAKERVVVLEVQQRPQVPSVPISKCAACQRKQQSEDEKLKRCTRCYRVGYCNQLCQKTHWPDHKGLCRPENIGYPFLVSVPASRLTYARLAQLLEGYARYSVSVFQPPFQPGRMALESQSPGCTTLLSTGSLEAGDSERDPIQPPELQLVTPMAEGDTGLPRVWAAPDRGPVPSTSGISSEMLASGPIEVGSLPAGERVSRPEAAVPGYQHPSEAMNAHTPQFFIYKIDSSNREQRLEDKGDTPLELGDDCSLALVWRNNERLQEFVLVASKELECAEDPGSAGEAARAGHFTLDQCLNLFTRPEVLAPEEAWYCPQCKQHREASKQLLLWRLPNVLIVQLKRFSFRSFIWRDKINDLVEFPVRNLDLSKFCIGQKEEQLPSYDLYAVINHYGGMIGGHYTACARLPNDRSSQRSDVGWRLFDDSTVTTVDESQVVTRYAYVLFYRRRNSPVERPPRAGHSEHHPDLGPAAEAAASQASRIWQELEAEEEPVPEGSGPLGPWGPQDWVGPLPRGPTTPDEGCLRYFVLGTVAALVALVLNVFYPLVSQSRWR
In short: (§1)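 Triplicate samples of HEK293T lysate, 495 µg each, received fragment at 200 µM or vehicle for 3 h, followed by Biotin-Ahx-Ub-VS (0.5 µM final) for 1 h. After NeutrAvidin enrichment of labelled DUBs and LysC/trypsin digestion, peptides were run by diaPASEF LC-MS/MS. The values are average log2 fragment/vehicle ratios from global-median-normalised Spectronaut label-free quantities, tested by unpaired t-test on proteins having ≥2 unique peptides.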

USP22 = target: T2, USP22 (UniProt Q9UPT9)
T2 sequence (whole entry): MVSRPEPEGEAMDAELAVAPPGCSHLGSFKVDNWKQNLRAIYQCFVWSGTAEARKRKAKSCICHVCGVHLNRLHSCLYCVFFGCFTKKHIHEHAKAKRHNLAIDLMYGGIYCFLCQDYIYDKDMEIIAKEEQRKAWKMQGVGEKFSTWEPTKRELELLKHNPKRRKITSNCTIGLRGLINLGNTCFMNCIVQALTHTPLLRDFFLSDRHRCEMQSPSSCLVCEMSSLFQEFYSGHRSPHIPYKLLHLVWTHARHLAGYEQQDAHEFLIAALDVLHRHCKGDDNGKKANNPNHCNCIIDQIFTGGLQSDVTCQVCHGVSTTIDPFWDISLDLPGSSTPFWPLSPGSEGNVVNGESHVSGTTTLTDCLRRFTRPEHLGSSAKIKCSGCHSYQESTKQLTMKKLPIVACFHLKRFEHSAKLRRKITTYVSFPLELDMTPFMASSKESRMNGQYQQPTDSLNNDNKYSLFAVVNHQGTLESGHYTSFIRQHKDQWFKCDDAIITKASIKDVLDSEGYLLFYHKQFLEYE
In short: as §1

USP24 = USP24 (UniProt Q9UPU5)
In short: as §1

USP25 = target: T3, USP25 (UniProt Q9UHP3)
T3 sequence (whole entry): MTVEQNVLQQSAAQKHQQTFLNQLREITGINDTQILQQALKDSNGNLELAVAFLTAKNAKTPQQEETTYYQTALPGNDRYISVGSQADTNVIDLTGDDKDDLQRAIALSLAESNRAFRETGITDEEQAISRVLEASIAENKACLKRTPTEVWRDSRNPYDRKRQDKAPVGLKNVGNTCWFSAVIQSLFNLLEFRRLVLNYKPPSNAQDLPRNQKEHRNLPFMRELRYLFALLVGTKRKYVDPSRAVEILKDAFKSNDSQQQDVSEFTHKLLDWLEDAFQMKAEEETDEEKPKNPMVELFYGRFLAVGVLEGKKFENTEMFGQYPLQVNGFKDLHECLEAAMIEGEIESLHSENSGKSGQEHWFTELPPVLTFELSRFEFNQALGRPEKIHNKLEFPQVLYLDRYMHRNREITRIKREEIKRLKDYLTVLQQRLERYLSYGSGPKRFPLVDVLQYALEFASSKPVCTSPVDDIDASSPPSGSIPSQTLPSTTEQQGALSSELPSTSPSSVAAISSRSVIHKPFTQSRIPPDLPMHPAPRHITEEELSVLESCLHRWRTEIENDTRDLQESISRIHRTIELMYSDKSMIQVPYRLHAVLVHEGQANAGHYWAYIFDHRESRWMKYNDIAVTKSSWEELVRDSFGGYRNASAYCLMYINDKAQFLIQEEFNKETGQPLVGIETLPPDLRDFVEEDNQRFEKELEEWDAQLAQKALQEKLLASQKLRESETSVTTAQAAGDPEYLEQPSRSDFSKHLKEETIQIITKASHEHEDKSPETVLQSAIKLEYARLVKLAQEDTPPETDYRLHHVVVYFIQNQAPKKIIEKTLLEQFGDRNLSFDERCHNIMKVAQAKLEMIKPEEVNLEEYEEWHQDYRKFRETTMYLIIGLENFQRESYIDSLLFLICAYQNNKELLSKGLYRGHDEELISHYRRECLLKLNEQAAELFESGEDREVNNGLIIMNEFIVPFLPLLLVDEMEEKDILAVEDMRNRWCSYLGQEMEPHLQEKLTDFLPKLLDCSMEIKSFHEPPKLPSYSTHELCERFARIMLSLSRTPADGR
In short: as §1

USP28 = target: T4, USP28 (UniProt Q96RU2)
T4 sequence (whole entry): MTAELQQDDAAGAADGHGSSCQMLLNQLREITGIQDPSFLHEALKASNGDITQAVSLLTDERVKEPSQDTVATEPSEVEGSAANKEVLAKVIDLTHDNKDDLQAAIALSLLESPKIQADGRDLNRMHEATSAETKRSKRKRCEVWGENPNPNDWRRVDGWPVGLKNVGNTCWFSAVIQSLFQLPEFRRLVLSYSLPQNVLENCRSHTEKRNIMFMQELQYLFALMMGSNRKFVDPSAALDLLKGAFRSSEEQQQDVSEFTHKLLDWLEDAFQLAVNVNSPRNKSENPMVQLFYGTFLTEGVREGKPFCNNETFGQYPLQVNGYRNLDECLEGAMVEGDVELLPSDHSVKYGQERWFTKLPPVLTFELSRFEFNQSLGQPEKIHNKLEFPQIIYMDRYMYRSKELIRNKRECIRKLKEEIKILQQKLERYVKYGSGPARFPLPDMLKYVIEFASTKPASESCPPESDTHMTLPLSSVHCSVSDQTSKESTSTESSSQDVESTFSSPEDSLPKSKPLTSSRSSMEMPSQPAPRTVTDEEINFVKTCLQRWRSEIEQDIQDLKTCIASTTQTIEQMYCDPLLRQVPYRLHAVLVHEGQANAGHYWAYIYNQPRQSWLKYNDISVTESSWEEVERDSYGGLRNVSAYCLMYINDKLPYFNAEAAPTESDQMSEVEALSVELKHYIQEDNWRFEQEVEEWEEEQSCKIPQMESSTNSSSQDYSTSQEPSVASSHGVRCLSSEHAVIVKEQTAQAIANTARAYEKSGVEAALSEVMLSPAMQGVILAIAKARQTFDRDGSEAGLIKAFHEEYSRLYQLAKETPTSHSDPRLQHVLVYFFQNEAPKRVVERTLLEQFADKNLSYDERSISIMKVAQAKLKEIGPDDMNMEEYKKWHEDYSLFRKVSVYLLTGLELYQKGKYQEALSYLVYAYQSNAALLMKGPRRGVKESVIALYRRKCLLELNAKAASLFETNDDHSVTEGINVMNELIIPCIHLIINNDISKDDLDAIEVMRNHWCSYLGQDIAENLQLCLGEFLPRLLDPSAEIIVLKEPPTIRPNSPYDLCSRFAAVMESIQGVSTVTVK
In short: as §1

Measured: log2 ratio of Biotin-Ahx-Ub-VS probe labelling

Sequence of USP24 (Q9UPU5 whole entry): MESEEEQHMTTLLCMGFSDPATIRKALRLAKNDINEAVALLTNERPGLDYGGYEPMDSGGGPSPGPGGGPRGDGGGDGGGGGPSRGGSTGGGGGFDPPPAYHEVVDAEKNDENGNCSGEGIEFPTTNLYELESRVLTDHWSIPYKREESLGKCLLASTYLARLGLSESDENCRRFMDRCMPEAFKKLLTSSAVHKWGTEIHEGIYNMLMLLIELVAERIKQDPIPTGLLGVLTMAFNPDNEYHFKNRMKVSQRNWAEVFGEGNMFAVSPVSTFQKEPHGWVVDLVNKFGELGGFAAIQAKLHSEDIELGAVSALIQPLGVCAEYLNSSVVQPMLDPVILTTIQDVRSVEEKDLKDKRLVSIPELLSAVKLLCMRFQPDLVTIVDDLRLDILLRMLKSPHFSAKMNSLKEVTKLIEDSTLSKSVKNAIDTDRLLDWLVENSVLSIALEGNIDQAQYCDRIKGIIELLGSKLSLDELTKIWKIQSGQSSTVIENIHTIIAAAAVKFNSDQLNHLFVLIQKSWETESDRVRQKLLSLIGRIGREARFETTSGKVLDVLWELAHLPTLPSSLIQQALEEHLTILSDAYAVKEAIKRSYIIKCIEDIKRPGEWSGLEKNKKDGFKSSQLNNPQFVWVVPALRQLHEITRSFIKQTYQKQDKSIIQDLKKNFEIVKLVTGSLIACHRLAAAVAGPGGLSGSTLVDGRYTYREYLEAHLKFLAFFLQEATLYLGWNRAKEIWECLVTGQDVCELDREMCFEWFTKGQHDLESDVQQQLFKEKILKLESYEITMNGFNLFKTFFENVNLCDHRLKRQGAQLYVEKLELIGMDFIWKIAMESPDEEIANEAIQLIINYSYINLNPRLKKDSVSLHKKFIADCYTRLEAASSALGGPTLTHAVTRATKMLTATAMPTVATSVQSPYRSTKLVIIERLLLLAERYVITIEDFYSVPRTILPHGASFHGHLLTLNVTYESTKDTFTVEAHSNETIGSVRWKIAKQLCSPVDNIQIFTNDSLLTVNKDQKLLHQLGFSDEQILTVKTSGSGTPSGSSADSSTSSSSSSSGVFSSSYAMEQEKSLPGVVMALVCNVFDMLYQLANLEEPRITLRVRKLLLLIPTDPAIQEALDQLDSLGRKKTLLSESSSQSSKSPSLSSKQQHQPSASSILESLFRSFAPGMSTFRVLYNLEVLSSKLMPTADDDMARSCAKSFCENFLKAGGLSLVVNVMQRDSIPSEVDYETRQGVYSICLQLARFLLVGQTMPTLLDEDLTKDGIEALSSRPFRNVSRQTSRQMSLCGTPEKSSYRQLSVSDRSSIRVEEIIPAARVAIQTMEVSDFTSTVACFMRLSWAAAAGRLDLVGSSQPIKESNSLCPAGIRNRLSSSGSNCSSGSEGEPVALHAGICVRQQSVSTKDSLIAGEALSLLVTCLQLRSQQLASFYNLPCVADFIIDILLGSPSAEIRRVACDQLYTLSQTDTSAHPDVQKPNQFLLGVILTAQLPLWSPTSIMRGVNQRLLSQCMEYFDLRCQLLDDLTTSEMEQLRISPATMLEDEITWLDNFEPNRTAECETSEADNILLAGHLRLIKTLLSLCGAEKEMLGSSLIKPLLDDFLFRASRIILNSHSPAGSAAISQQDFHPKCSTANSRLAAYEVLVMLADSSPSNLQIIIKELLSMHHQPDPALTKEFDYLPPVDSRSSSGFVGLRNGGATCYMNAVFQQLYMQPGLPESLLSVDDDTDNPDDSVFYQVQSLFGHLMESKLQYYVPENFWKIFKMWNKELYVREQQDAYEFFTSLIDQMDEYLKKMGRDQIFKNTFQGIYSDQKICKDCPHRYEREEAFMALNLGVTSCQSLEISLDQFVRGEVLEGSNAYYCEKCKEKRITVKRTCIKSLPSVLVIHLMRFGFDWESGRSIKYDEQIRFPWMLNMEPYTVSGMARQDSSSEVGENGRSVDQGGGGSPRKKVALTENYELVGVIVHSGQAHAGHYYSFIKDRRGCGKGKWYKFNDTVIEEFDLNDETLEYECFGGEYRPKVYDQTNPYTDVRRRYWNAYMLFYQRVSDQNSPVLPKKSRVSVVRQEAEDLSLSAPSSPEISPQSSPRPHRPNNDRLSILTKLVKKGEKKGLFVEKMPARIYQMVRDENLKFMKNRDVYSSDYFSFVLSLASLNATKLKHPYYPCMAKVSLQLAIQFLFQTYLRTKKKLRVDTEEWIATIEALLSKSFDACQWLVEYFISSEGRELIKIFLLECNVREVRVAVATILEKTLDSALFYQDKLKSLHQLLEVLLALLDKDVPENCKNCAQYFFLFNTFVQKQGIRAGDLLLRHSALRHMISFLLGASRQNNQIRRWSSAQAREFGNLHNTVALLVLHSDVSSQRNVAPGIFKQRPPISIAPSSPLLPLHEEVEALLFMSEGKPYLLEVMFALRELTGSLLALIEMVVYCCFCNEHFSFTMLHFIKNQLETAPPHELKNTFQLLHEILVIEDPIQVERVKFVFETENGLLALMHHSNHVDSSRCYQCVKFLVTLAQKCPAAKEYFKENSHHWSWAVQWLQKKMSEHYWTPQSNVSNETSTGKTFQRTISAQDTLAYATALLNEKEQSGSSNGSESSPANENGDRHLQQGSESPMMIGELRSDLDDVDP

Cc1ccc(N2CCC(NC(=O)CCl)C2=O)cc1 (stereo not given)
inactive: USP19 0.0818 | USP22 -0.233 | USP24 0.141 | USP25 0.0471 | USP28 -0.0346
